Reference: the supplement of paper PMC9588786
Several values for one entry are separate records, joined by “and”; a condition that tells them apart may be missing. Equal values may be shown once. Where a name gives a salt, the structure may show the parent alone. ± gives the standard deviation of the averaged measurements.

System: HT-1080
Assay: relative cell viability with RSL3 co-treatment (fraction of control); higher = stronger protection from RSL3-induced ferroptosis (higher viability)
Conditions: 10 µM
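Also: viability read as CCK-8 absorbance at 450 nm in cells co-exposed to the GPX4 inhibitor RSL3, relative to a 0.01% DMSO vehicle control.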

SMILES | relative cell viability
Cc1cc(N2CCOCC2)cc2[nH]c(-c3c(NC[C@@H](O)c4cccc(Cl)c4)cc[nH]c3=O)nc12 | 0.987 ± 0.15
CO[C@H]1C[C@@H]2CC[C@@H](C)[C@@](O)(O2)C(=O)C(=O)N2CCCC[C@H]2C(=O)O[C@H]([C@H](C)C[C@@H]2CC[C@H](n3cnnn3)[C@H](OC)C2)CC(=O)[C@H](C)/C=C(\C)[C@@H](O)[C@@H](OC)C(=O)[C@H](C)C[C@H](C)/C=C/C=C/C=C/1C [Zotarolimus(ABT-578)] | 0.607 ± 0.16
C[C@@H]1CCN(C(=O)CC#N)C[C@@H]1N(C)c1ncnc2[nH]ccc12 | 0.75 and 0.64
CS(=O)(=O)CCNCc1ccc(-c2ccc3ncnc(Nc4ccc(OCc5cccc(F)c5)c(Cl)c4)c3c2)o1 [Lapatinib] | 1.21 ± 0.064
CS(=O)(=O)c1ccc(-c2cnc(N)c(C(=O)Nc3ccccc3)n2)cc1 | 0.713 ± 0.05
CCN(CC)CCNC(=O)c1c(C)[nH]c(/C=C2\C(=O)Nc3ccc(F)cc32)c1C [Sunitinib Malate] | 0.543 ± 0.099
O=c1c(-c2ccc(O)cc2)coc2cc(O)cc(O)c12 [Genistein] | 0.76 ± 0.07
CO[C@H]1C[C@@H]2CC[C@@H](C)[C@@](O)(O2)C(=O)C(=O)N2CCCC[C@H]2C(=O)O[C@H]([C@H](C)C[C@@H]2CC[C@@H](OCCO)[C@H](OC)C2)CC(=O)[C@H](C)/C=C(\C)[C@@H](O)[C@@H](OC)C(=O)[C@H](C)C[C@H](C)/C=C/C=C/C=C/1C [Everolimus (RAD001)] | 0.607 ± 0.13
O=c1cc(N2CCOCC2)oc2c(-c3ccccc3)cccc12 | 0.76 ± 0.16
CNc1nc(Nc2cn(C(C)(C)C#N)nc2C)ncc1C(F)(F)F | 0.757 ± 0.1
Cc1ccc(NC(=O)c2ccc(CN3CCN(C)CC3)cc2)cc1Nc1nccc(-c2cccnc2)n1 [Imatinib Mesylate (STI571)] | 0.733 ± 0.17
CC1(C)CNc2cc(NC(=O)c3cccnc3NCc3ccncc3)ccc21 [Motesanib Diphosphate (AMG-706)] | 0.533 ± 0.21
CC1(COc2ccc3c(c2)ncn3-c2ccc3cccc(N4CCC(N)CC4)c3n2)COC1 | 0.683 ± 0.27
CCN(C)S(=O)(=O)Nc1ccc(F)c(C(=O)c2c[nH]c3ncc(-c4cnc(C5CC5)nc4)cc23)c1F | 0.71 ± 0.017
O=C(O)c1ccc(Nc2ncc3c(n2)-c2ccc(Cl)cc2C(c2c(F)cccc2F)=NC3)cc1 | 0.433 ± 0.045
COc1c(C)c(C(=O)c2ccc(N)c(C(=O)O)c2)n2ccccc12 | 0.653 ± 0.14

SMILES | relative cell viability
CCCCCCCCc1ccc(CCC(N)(CO)CO)cc1 [Fingolimod (FTY720) HCl] | 0.253 ± 0.1
Cn1cc(-c2ccc3ncc(Cc4ccc5ncccc5c4)n3n2)cn1 | 0.727 ± 0.11
C=CC(=O)N1CCC[C@@H](n2nc(-c3ccc(Oc4ccccc4)cc3)c3c(N)ncnc32)C1 | 0.933 ± 0.11
CCc1nc(-c2cccc(C)c2)c(-c2ccnc(NC(=O)c3ccccc3)c2)s1 | 0.783 ± 0.1
COc1cccc2cc(-c3nc([C@H]4CC[C@H](C(=O)O)CC4)n4ncnc(N)c34)[nH]c12 | 0.7 ± 0.07
N#Cc1c(Oc2ccc(F)c(NC(=O)Cc3cccc(C(F)(F)F)c3)c2)ccc2nc(NC(=O)C3CC3)sc12 | 0.797 ± 0.032
Cc1cc(CS(=O)(=O)c2ccccc2)cc(OCc2ccc(CN3CCC[C@@H]3CO)cc2)c1 | 0.723 ± 0.12
C=CC(=O)Nc1cc(Nc2nccc(-c3cn(C)c4ccccc34)n2)c(OC)cc1N(C)CCN(C)C [Osimertinib (AZD9291)] | 0.403 ± 0.068
CO[C@@H](C(=O)N1Cc2[nH]nc(NC(=O)c3ccc(N4CCN(C)CC4)cc3)c2C1)c1ccccc1 | 0.507 ± 0.1
O=C(Nc1nc2cccc(-c3ccc(CN4CCS(=O)(=O)CC4)cc3)n2n1)C1CC1 [Filgotinib (GLPG0634)] | 0.687 ± 0.035
NC(=O)c1cnc(N[C@@H]2CCCC[C@@H]2N)nc1Nc1cccc(-n2nccn2)c1 | 0.56 ± 0.11
O=c1ncn2nc(Sc3ccc(F)cc3F)ccc2c1-c1c(Cl)cccc1Cl | 0.5 ± 0.14
CN1CCN(CCOc2cc(OC3CCOCC3)c3c(Nc4c(Cl)ccc5c4OCO5)ncnc3c2)CC1 [Saracatinib (AZD0530)] | 0.727 ± 0.16
O=c1c(O)c(-c2ccc(O)c(O)c2)oc2cc(O)cc(O)c12 [Quercetin] | 0.703 ± 0.074
CCNC(=O)Nc1ccc(-c2nc3c(c(N4CCOC[C@@H]4C)n2)CCN(C2COC2)C3)cc1 | 0.503 ± 0.2
CCCNC(=O)c1cn2ncnc(Nc3cc(C(=O)NC4CC4)ccc3C)c2c1C | 0.78 ± 0.04
